# Laboratory results reported in PMC7862700, “An all-to-all approach to the identification of sequence-specific readers for epigenetic DNA modifications on cytosine”.
# Assays:
# Experiment in all cases: DAPPL (digital affinity profiling via proximity ligation, sequencing); 10 mM Tris-HCl pH 7.5, 50 mM NaCl, 1 mM DTT, 4% glycerol, room temperature, 30 min; GST-TFs on glutathione beads, 16-mer random dsDNA library, 0.1% formaldehyde crosslink after washing; high values mean tight binding
# Details in all cases: protein: recombinant; tags: N-terminal GST; dsDNA, one strand shown
# [1] = target: T1, ERF (Homo sapiens, UniProt P50548 1-548)
# T1 sequence: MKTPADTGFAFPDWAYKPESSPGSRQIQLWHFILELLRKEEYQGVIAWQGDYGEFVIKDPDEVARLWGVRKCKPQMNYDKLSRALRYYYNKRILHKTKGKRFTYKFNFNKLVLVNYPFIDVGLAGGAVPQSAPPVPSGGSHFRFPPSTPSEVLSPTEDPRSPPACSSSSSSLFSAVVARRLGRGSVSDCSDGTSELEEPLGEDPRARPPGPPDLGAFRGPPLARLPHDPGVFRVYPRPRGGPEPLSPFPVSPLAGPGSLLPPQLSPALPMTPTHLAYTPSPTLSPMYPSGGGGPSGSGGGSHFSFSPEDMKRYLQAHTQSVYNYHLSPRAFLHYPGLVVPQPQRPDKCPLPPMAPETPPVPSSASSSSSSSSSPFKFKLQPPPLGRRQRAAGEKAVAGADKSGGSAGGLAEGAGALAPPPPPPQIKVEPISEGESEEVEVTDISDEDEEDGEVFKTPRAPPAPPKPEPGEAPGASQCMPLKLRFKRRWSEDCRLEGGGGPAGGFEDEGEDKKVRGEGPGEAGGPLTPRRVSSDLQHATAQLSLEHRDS
# In short: (§1)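 Binding signal is each hexamer's read frequency for a factor divided by its frequency in the tag-only sample. The factors were GST-fused human transcription factors from yeast, captured on glutathione beads, DNA-barcoded and pooled with that sample. Pools were incubated with 200 nmole of a random double-stranded 16-mer DNA library in Tris/NaCl/DTT/glycerol buffer at room temperature for 30 min, then washed, crosslinked with 0.1% formaldehyde, proximity-ligated with BsaI/T4 ligase (1 h, 37 °C), PCR-amplified and sequenced on an Illumina NextSeq500.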
# [2] = target: T2, ETV3L (Homo sapiens, UniProt Q6ZN32 1-361)
# T2 sequence: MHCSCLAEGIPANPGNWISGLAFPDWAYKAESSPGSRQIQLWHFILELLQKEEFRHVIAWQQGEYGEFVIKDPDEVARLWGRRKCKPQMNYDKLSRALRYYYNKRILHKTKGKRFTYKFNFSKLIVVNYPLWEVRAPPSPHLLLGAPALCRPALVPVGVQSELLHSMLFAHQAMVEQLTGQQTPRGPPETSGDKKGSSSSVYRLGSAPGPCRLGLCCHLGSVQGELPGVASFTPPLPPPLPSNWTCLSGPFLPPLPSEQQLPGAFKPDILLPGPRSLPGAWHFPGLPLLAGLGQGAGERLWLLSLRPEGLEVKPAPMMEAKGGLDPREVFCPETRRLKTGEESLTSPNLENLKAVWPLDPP
# In short: as §1
# [3] = target: T3, ETS2 (Homo sapiens, UniProt P15036 1-469)
# T3 sequence: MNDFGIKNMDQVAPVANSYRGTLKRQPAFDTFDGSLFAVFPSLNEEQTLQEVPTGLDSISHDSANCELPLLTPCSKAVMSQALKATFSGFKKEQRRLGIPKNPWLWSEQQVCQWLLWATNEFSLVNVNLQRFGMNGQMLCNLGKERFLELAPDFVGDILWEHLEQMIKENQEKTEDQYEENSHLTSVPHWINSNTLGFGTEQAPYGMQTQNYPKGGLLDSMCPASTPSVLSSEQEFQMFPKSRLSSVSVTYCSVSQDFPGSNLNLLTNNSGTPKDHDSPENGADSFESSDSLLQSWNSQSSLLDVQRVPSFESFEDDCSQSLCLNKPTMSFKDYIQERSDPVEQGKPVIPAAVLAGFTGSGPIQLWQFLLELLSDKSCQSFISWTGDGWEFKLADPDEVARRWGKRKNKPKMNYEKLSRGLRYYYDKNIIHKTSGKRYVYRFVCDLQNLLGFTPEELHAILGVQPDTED
# In short: as §1
# [4] = target: T4, SPDEF (Homo sapiens, UniProt O95238 1-335)
# T4 sequence: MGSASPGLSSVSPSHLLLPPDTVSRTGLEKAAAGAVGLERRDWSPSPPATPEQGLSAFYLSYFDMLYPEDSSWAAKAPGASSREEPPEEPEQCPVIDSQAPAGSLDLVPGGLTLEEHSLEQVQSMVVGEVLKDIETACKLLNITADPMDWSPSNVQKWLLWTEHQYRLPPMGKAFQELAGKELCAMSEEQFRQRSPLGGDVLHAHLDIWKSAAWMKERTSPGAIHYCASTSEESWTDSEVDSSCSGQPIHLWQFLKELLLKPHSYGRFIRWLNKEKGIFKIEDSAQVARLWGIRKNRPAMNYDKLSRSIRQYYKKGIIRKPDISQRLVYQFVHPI
# In short: as §1
# [5] = target: T5, ETV7 (Homo sapiens, UniProt Q9Y603 1-341)
# T5 sequence: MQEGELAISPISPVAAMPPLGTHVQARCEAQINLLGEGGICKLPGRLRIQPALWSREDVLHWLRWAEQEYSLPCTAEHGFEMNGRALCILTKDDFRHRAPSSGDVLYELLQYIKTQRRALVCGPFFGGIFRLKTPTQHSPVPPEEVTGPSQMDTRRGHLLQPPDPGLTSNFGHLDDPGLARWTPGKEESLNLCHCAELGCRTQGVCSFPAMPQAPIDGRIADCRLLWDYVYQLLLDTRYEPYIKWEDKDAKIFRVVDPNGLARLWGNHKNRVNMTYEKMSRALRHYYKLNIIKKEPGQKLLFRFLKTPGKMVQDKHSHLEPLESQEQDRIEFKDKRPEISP
# In short: as §1
# [6] = target: T6, ELF5 (Homo sapiens, UniProt Q9UKW6-2 1-255)
# T6 sequence: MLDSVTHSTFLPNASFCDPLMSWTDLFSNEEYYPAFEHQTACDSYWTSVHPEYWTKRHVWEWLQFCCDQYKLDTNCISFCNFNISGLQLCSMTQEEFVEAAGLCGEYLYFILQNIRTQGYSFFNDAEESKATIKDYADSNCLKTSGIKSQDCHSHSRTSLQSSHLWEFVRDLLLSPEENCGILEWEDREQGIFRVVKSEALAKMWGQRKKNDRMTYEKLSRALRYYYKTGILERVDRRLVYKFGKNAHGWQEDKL
# In short: as §1
# [7] = target: T7, ETV3 (Homo sapiens, UniProt P41162-2 1-143)
# T7 sequence: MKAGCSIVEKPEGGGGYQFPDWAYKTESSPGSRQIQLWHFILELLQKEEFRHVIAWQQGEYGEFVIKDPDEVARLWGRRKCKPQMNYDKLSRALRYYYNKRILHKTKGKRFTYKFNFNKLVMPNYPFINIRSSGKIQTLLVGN
# In short: as §1
# [8] = target: ETV6 (Homo sapiens, UniProt P41212 1-452)
# ETV6, sequence (P41212 whole entry): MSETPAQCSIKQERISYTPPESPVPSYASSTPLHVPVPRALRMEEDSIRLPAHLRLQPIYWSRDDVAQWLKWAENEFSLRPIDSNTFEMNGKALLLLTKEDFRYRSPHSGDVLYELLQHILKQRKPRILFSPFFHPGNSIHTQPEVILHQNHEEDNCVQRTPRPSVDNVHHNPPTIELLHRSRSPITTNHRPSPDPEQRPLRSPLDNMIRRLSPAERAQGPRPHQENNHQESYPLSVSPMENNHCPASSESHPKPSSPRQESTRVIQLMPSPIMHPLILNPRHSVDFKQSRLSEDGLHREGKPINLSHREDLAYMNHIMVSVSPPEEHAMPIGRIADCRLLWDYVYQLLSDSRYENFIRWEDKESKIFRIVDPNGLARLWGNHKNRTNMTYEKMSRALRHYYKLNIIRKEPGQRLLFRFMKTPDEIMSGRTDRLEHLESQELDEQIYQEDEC
# In short: as §1
Sequence,binding signal [1],binding signal [2],binding signal [3],binding signal [4],binding signal [5],binding signal [6],binding signal [7],binding signal [8]
TATCAC,"1.19 fold enrichment (6-mer frequency, TF over GST control)","1.23 fold enrichment (6-mer frequency, TF over GST control)","1.2 fold enrichment (6-mer frequency, TF over GST control)","1.25 fold enrichment (6-mer frequency, TF over GST control)","1.14 fold enrichment (6-mer frequency, TF over GST control)","1.14 fold enrichment (6-mer frequency, TF over GST control)","1.19 fold enrichment (6-mer frequency, TF over GST control)","1.25 fold enrichment (6-mer frequency, TF over GST control)"
TCCGCA,"1.95 fold enrichment (6-mer frequency, TF over GST control)","2.08 fold enrichment (6-mer frequency, TF over GST control)","2.26 fold enrichment (6-mer frequency, TF over GST control)","2.24 fold enrichment (6-mer frequency, TF over GST control)","1.98 fold enrichment (6-mer frequency, TF over GST control)","2.61 fold enrichment (6-mer frequency, TF over GST control)","2.27 fold enrichment (6-mer frequency, TF over GST control)","2.18 fold enrichment (6-mer frequency, TF over GST control)"
TAACCC,"1.17 fold enrichment (6-mer frequency, TF over GST control)","1.22 fold enrichment (6-mer frequency, TF over GST control)","1.26 fold enrichment (6-mer frequency, TF over GST control)","1.32 fold enrichment (6-mer frequency, TF over GST control)","1.31 fold enrichment (6-mer frequency, TF over GST control)","1.3 fold enrichment (6-mer frequency, TF over GST control)","1.26 fold enrichment (6-mer frequency, TF over GST control)","1.3 fold enrichment (6-mer frequency, TF over GST control)"
CTTCAA,"1.41 fold enrichment (6-mer frequency, TF over GST control)","1.3 fold enrichment (6-mer frequency, TF over GST control)","1.25 fold enrichment (6-mer frequency, TF over GST control)","1.34 fold enrichment (6-mer frequency, TF over GST control)","1.27 fold enrichment (6-mer frequency, TF over GST control)","1.32 fold enrichment (6-mer frequency, TF over GST control)","1.29 fold enrichment (6-mer frequency, TF over GST control)","1.39 fold enrichment (6-mer frequency, TF over GST control)"
TTTTGC,"1.53 fold enrichment (6-mer frequency, TF over GST control)","1.35 fold enrichment (6-mer frequency, TF over GST control)","1.31 fold enrichment (6-mer frequency, TF over GST control)","1.35 fold enrichment (6-mer frequency, TF over GST control)","1.36 fold enrichment (6-mer frequency, TF over GST control)","1.27 fold enrichment (6-mer frequency, TF over GST control)","1.15 fold enrichment (6-mer frequency, TF over GST control)","1.49 fold enrichment (6-mer frequency, TF over GST control)"
CTTGCG,"1.41 fold enrichment (6-mer frequency, TF over GST control)","1.39 fold enrichment (6-mer frequency, TF over GST control)","1.28 fold enrichment (6-mer frequency, TF over GST control)","1.25 fold enrichment (6-mer frequency, TF over GST control)","1.3 fold enrichment (6-mer frequency, TF over GST control)","1.28 fold enrichment (6-mer frequency, TF over GST control)","1.42 fold enrichment (6-mer frequency, TF over GST control)","1.37 fold enrichment (6-mer frequency, TF over GST control)"
TGTTTT,"1.26 fold enrichment (6-mer frequency, TF over GST control)","1.37 fold enrichment (6-mer frequency, TF over GST control)","1.36 fold enrichment (6-mer frequency, TF over GST control)","1.41 fold enrichment (6-mer frequency, TF over GST control)","1.28 fold enrichment (6-mer frequency, TF over GST control)","1.48 fold enrichment (6-mer frequency, TF over GST control)","1.46 fold enrichment (6-mer frequency, TF over GST control)","1.39 fold enrichment (6-mer frequency, TF over GST control)"
